Assay [1] can be described thus: small molecules captured by biotinylated probe aFSTL3 – biochemical, small-molecule microarray, fluorescence 635/667, stem cell growth factor project, primary screen (AID 1064).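 Note: measures binding of the biotinylated anti-FSTL3 antibody to printed compounds.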 To be noted: higher = more signal.
Assay [2] can be described thus: binders from COS7 lysate, DM2A8 probe, primary screen, torsin A project, cell lysate, small-molecule microarray, fluorescence 635/667 (AID 1065). The note with it: higher = more signal, COS7 lysate expressing mutant human TOR1A.
A short description of assay [3]: small molecules captured by biotinylated probe aFGF2 – biochemical, small-molecule microarray, fluorescence 635/667, stem cell growth factor project, primary screen (AID 1067).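 Note: measures binding of biotinylated aFGF2 protein to printed compounds on slides; z-score merges feature fluorescence and signal-to-noise across triplicate slides.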 The note with it: higher = more signal.
Assay [4] is described as follows: small molecules captured by biotinylated probe aFGF10 – biochemical, small-molecule microarray, fluorescence 635/667, stem cell growth factor project, primary screen (AID 1071).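 Note: score merges 667 nm spot intensity and signal to noise from triplicate slides.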 The note with it: higher = more signal.
Assay [5] deals with Neurogenic locus notch homolog protein 2 (Homo sapiens) (UniProt Q04721). Kind of assay: small molecules binding Notch2 protein – biochemical, small-molecule microarray, 635 nm fluorescence, stem cell growth factors, primary screen (AID 1073). To be noted: higher = more signal.
Chain of Neurogenic locus notch homolog protein 2 (Homo sapiens) (Q04721 whole entry, looked up, canonical isoform): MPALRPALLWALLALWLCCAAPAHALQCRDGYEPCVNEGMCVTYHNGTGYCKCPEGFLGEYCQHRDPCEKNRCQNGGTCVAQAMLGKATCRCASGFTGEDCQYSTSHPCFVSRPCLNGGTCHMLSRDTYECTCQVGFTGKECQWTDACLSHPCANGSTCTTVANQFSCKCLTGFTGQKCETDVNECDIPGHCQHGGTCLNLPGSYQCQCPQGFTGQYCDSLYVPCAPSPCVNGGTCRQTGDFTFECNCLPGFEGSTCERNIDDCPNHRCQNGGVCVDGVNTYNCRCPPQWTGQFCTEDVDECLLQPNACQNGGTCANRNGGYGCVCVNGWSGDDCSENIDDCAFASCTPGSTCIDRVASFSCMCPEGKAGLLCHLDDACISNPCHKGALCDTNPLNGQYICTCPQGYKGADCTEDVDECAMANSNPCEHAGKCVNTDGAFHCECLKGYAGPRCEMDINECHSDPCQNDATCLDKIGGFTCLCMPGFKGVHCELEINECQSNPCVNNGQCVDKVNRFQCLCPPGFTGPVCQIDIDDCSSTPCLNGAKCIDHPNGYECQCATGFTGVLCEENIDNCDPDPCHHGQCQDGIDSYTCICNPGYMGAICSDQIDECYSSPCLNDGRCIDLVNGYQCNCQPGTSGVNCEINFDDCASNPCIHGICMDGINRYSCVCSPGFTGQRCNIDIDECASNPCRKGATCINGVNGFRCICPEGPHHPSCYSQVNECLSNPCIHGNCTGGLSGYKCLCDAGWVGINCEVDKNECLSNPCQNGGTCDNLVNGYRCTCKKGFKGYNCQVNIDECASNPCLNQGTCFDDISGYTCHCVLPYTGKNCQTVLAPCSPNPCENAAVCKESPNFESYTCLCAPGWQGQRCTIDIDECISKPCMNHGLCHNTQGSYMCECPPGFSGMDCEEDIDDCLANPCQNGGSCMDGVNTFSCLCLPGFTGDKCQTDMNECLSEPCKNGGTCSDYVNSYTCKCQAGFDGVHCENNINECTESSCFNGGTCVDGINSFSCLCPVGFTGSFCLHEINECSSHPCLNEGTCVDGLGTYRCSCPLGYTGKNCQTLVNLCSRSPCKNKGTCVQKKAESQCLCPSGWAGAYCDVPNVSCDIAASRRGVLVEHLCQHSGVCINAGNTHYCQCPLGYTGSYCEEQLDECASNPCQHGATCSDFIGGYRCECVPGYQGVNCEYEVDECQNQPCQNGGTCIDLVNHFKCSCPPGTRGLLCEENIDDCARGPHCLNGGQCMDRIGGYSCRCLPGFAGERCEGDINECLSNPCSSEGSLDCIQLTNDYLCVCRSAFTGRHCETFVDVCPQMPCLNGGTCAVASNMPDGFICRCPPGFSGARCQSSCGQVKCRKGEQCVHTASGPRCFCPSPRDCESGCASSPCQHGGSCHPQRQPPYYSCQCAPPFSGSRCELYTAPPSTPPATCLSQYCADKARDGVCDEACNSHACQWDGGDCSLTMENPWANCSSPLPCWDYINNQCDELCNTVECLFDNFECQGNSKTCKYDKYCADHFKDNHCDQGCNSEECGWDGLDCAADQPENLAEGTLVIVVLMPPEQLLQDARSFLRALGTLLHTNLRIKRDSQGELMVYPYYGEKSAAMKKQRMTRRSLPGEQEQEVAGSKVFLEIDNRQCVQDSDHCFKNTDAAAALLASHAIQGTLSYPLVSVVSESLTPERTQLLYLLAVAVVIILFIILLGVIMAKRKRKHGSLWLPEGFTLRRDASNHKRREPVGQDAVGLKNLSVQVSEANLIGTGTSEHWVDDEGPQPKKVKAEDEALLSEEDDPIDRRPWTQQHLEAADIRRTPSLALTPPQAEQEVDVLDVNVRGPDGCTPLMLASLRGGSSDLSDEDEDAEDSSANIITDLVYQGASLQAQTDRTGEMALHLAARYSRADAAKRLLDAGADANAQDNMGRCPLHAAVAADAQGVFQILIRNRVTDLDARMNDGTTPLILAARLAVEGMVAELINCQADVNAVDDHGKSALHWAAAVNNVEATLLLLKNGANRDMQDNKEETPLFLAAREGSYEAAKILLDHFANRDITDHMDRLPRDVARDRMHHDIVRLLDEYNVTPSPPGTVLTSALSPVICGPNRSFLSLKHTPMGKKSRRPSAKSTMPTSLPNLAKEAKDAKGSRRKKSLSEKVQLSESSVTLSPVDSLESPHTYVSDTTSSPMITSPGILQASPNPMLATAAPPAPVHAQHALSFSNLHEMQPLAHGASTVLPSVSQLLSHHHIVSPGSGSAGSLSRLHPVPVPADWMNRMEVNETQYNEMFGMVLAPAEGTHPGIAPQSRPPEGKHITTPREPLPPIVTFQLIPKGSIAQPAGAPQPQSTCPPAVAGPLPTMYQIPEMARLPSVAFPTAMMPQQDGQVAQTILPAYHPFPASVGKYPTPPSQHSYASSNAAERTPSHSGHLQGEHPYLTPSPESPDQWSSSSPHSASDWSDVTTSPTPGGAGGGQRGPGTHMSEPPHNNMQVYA
Assay [6] addresses Pro-neuregulin-1, membrane-bound isoform (Homo sapiens) (UniProt Q02297). Description: small molecules binding neuregulin-1 protein – biochemical, small-molecule microarray, fluorescence 635/667, psychiatric disease protein project, primary screen (AID 1075).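 Note: score combines 667 nm spot fluorescence with signal to noise.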 The note with it: NRG1 binding, 635 nm fluorescence, higher = more signal.
For assay [7], the system named is Neuregulin-1 EGF-like domain. Kind of assay: small molecules binding NRG1 EGF domain – biochemical, small-molecule microarray, 635 nm fluorescence, primary screen (AID 1081).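 Note: binding of the protein to compounds printed on small-molecule microarray slides.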 To be noted: higher = more signal.
The nature of assay [8]: FRG1 expression reporter modulators in myotubes – cell-based, C2C12 myotubes, firefly/Renilla luciferase, luminescence, FRG1 inhibition for FSHD, primary screen (AID 1084). To be noted: FRG1 promoter luciferase, higher = more signal, called active from +8 up or from −8 down.
A short description of assay [9]: small molecules captured by biotinylated probe aFST – biochemical, small-molecule microarray, fluorescence 635/667, stem cell growth factor project, primary screen (AID 1086).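 Note: score merges 667 nm fluorescence with signal-to-noise of each printed compound spot.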 The note with it: higher = more signal.
A short description of assay [10]: binders of probe aHhip on microarray, primary screen, stem cell growth factor project, biochemical, small-molecule microarray, fluorescence 635/667 (AID 1087).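 Note: score merges spot fluorescence at 667nm with spot signal to noise ratio.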 To be noted: higher = more signal.
Assay [11] concerns PRMT1 (protein arginine N-methyltransferase 1). Kind of assay: small molecules binding arginine methyltransferase PRMT1 – biochemical, small-molecule microarray, 635 nm fluorescence, primary screen (AID 1088).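 Note: binding of Prmt1 protein to compounds spotted on small-molecule microarray slides.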 The note with it: higher = more signal.
Assay [12] can be described thus: growth effects on S. cerevisiae YJM789 – YJM789 clinical isolate, OD600, 24 h, basal, primary screen (AID 1089).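 Note: growth of clinical yeast isolate S. cerevisiae YJM 789 seeded 1000 cells per well; test concentration not given here.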 To be noted: higher = more signal, called active from +8 up or from −8 down.
Assay [13] in a line: S. pombe growth modifiers, basal conditions – strain 972, OD600, 24 h, no modulator, primary screen (AID 1090).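 Note: basal condition with compound alone and no growth modifier present; test concentration not given here.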 To be noted: S. pombe 972 growth, higher = more signal, called active from +8 up or from −8 down.
Assay [14] in a line: budding yeast growth modifiers under rapamycin – strain BY4716, OD600, 96 h, primary screen (AID 1091). Note: test concentration not given here. To be noted: S. cerevisiae BY4716 + rapamycin, higher = more signal, called active from +8 up or from −8 down.
In assay [15] the target is Torsin-1A-interacting protein 2 (Homo sapiens) (UniProt Q8NFQ8). Kind of assay: small molecules binding lysate-expressed LULL1 – cell lysate, human LULL1 lysate, 635/667 nm fluorescence, primary screen (AID 1092).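 Note: probe is lysate of COS7 cells overexpressing human LULL1; score merges per-feature 667 nm fluorescence with signal-to-noise.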 The note with it: small-molecule microarray, hLULL1 lysate binding, 635 nm fluorescence; higher = more signal.
Chain of Torsin-1A-interacting protein 2 (Homo sapiens) (Q8NFQ8 whole entry, looked up): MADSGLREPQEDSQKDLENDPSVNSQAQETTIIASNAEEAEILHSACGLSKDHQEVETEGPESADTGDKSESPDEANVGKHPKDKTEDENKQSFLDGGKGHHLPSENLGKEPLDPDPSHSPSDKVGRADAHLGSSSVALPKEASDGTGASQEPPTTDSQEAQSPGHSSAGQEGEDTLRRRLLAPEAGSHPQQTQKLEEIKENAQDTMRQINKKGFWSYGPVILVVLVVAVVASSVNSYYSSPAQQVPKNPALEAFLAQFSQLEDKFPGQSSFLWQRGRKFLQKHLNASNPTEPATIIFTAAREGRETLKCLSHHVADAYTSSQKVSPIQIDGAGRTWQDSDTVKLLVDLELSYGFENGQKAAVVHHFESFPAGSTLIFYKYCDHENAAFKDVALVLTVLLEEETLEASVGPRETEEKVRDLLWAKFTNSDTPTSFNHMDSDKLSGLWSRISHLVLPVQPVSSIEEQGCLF
The nature of assay [16]: optical density change of DRC41 E. coli – strain DRC41, OD650, 24 h, E. coli filamentation project, primary screen (AID 1093).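 Note: MC1000 strain lacking acrAB efflux and sulA so SOS filamentation is blocked; test concentration not given here.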 The note with it: E. coli DRC41 growth, higher = more signal, called active from +8 up or from −8 down.
Assay [17] can be described thus: probe aLefty2 binding to arrayed compounds – biochemical, biotinylated probe, 635/667 nm fluorescence, primary screen (AID 1094).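 Note: score merges spot fluorescence near 667 nm with spot signal-to-noise ratio.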 The note with it: small-molecule microarray, higher = more signal.
In assay [18] the test system is Noggin (protein binding on small-molecule microarray). Kind of assay: small molecules binding Noggin protein – biochemical, 635/667 nm fluorescence, primary screen (AID 1095).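 Note: score merges 667 nm feature fluorescence with signal to noise over triplicate slides.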 The note with it: 635 nm fluorescence, higher = more signal.
For assay [19], the target named is Neurogenic locus notch homolog protein 3 (Homo sapiens) (UniProt Q9UM47). Description: small molecules binding NOTCH3 protein – biochemical, 635/667 nm fluorescence, primary screen (AID 1096). The note with it: small-molecule microarray, 635 nm fluorescence, higher = more signal.
The nature of assay [20]: probe aEGFR binding to arrayed compounds – biochemical, biotinylated probe, 635/667 nm fluorescence, primary screen (AID 1097).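 Note: probe is a biotinylated anti-EGFR antibody binding compounds printed on slides; score combines fluorescence near 667 nm and signal to noise of each spot.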 The note with it: small-molecule microarray, higher = more signal.

Calls of active or inactive are those of the source.

Chain of Pro-neuregulin-1, membrane-bound isoform (Homo sapiens) (Q02297 whole entry, looked up, the tested form may be a part, canonical isoform): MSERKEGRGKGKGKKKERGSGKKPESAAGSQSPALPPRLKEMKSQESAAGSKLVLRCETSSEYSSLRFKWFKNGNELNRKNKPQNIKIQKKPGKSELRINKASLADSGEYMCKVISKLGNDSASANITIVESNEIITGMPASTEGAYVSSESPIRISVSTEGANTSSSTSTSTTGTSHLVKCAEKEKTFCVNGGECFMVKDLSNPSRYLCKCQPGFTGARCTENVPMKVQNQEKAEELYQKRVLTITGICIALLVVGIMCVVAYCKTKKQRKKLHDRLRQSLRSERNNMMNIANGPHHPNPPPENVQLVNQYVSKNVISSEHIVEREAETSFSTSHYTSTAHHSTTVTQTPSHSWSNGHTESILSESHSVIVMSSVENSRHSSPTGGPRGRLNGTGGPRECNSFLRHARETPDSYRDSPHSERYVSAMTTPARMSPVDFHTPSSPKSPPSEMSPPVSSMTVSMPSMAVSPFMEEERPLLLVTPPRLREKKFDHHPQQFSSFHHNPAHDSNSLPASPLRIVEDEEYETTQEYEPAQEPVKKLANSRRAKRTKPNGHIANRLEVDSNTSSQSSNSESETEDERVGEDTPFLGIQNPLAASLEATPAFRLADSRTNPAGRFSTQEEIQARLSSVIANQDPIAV

For the molecule `O=C1c2ccccc2[C@](Cc2ccccc2I)(C(=O)NCCN2CCOCC2)[C@H](c2ccc(CO)cc2)N1C1CCCCC1`, the composite z-score in assay [1] was 0.446; in assay [2], 0.473; in assay [3], -0.0181; in [4], 0.352; in assay [5] it was 1.39; in assay [6], 0.738. In addition, the composite z-score in assay [7] turned out to be 1.22; in [9] it was 1.19; in [10], 0.259; in assay [11], 1.43; in [15], 1.53; in assay [17], 0.227. The composite z-score worked out at 1.12 in assay [18], 1.06 in [19] and 0.521 in assay [20]. In addition, the z-score in assay [8] is -4.42 (inactive); in [12] it was -0.139 (inactive); in [13] it was -0.156 (inactive); in assay [14], 0.216 (inactive); in assay [16], 1.09 (inactive).
For `C[C@H]1C2[C@H](Cc3ccccc3)NC(=O)[C@]23C(=O)N[C@H](Cc2ccccc2)C(=O)N2CCC[C@H]2C(=O)NC/C=C\C/C=C/C3[C@@H]2O[C@]12C` (stereo not given in full), the composite z-score in assay [1] was -0.4; in assay [2] it was -0.217; in assay [3], -0.0439; in [4], 0.293; in [5], 0.451; in assay [6], 0.455. Besides, the composite z-score in assay [7] was -0.473; in [9], 0.0114; in assay [10], -0.236; in assay [11] it was 0.178; in [15], 0.392; in assay [17], -0.175. The composite z-score was 0.177 in assay [18], 0.492 in assay [19] and -0.13 in [20]. For the same molecule, the z-score was 1.59 (inactive) in assay [8]; -0.662 (inactive) in assay [12]; -1.06 (inactive) in [13]; -1.19 (inactive) in assay [14]; 0.132 (inactive) in [16].
Regarding `COC(=O)[C@@]1(Cc2ccccc2)[C@H]2c3cc(C(=O)N4CCCC4)n(Cc4ccc(S(C)(=O)=O)cc4)c3C[C@H]2CN1C(=O)c1ccccc1`, the composite z-score in [1] is 1; in assay [2], 0.0844; in assay [3], 0.371; in assay [4], -0.0015; in assay [5], 1.68; in [6], 1.66. The composite z-score in [7] was found to be 1.31; in [9], 1.23; in [10] it was 0.939; in assay [11] it was 0.375; in assay [15], 3.56; in assay [17], 0.0495. Further, the composite z-score in assay [18] stood at 0.0689; in assay [19] it was 1.01; in assay [20], 0.348. Further, the z-score in assay [8] was 1.45 (inactive); in assay [12], 0.527 (inactive); in assay [13], 0.955 (inactive); in assay [14] it was 0.671 (inactive); in [16], -0.47 (inactive).
With `C=C[C@H](CO[Si](CC)(CC)CC)N(Cc1ccc(OC(C)=O)c(OC)c1)S(=O)(=O)c1ccc(Br)cc1`, the composite z-score in assay [1] was 0.572; in [2], 1.64; in assay [3], 0.365; in [4], 0.326; in assay [5], -0.156; in assay [6] it was 1.27. In addition, the composite z-score in assay [7] is 1.05; in [9] it was 1.22; in assay [10] it was -0.0788; in [11] it was 0.87; in assay [15], 1.6; in assay [17], 0.476. The composite z-score is -0.0715 in [18], -0.334 in assay [19] and 0.0819 in assay [20]. Also, the z-score in assay [8] is -2.48 (inactive); in assay [12] it was -1.77 (inactive); in [13] it was -1.01 (inactive); in [14], 0.196 (inactive); in [16], 0.415 (inactive).
For `CCOC(=O)C[C@H]1[C@H](OC(=O)c2ccc(-c3ccccc3)cc2)[C@@H](NC(=O)Cc2ccc(OC)cc2)c2cc(OCCCO)ccc2N1C(=O)c1ccccc1`, the composite z-score was -0.0117 in [1]; -0.354 in [2]; -0.0316 in [3]; 0.23 in assay [4]; 0.255 in assay [5]; 0.176 in assay [6]. The composite z-score in assay [7] was 0.3; in [9] it was 0.376; in [10], -0.0391; in assay [11], -0.15; in [15], 0.905; in [17], 0.044. Besides, the results for the composite z-score in assay [18], in assay [19] and in assay [20] were 0.763, 0.238 and -0.122, respectively. Also, the z-score was -0.831 (inactive) in [8]; 0.359 (inactive) in assay [12]; 0.822 (inactive) in assay [13]; 0.72 (inactive) in assay [14]; -0.69 (inactive) in [16].
In the case of `COc1cc2c(cc1OC)CN(C(=O)[C@H]1[C@@H]3C(=O)O[C@@H](c4ccccc4)[C@@H](c4ccccc4)N3[C@@H](c3ccc(O)cc3)[C@]13C(=O)Nc1ccccc13)CC2`, the composite z-score in assay [1] is 0.418; in [2] it was 0.814; in [3] it was -0.0282; in assay [4], 0.681; in [5], -0.0554; in assay [6], 1.41. Also, the composite z-score is 1.38 in assay [7]; -0.0422 in [9]; 0.0129 in assay [10]; 1.27 in assay [11]; 2.32 in [15]; -0.139 in assay [17]. Further, the composite z-score in [18] is 0.0366; in [19], 0.518; in [20], -0.191. For the same molecule, the z-score in [8] is -1.09 (inactive); in assay [12], 1.16 (inactive); in assay [13], 0.536 (inactive); in assay [14], 1.74 (inactive); in assay [16], -0.204 (inactive).
As to `COC(=O)[C@@]1(Cc2ccc(F)cc2)[C@H]2c3cc(C(=O)N(C)C)n(Cc4ccc(Cl)c(C(F)(F)F)c4)c3C[C@H]2CN1C(=O)c1ccccc1`, the composite z-score was 1.15 in assay [1]; 1.65 in assay [2]; -0.0355 in [3]; 0.215 in assay [4]; 1.74 in [5]; 1.83 in assay [6]. Moreover, the composite z-score is 1.31 in [7]; 1.71 in assay [9]; -0.0296 in assay [10]; 1.31 in [11]; 3.62 in [15]; 0.395 in assay [17]. For the same molecule, the results for the composite z-score in assay [18], in [19] and in assay [20] were -0.602, 1.02 and 0.231, respectively. Moreover, the z-score is 1.3 (inactive) in assay [8]; 0.44 (inactive) in [12]; 1.29 (inactive) in assay [13]; 1.69 (inactive) in assay [14]; -0.824 (inactive) in [16].
For `[N-]=[N+]=Nc1ccccc1[C@@H]1OC(c2ccc(OCCCO)cc2)=N[C@]1(Cc1ccccc1)C(=O)N1CCOCC1`, the composite z-score in assay [1] was 0.324; in [2], 0.0788; in assay [3], 0.14; in assay [4], 0.781; in assay [5], 1.55; in [6] it was 1.26. Further, the composite z-score in assay [7] amounted to 1.2; in assay [9], 0.802; in assay [10], 0.0053; in [11] it was 1.56; in assay [15] it was 3.22; in [17] it was 0.225. Also, the composite z-score in assay [18] was determined as 0.328; in assay [19], 1.1; in assay [20], 0.276. In addition, the z-score was -1.5 (inactive) in [8]; 0.785 (inactive) in [12]; -1.26 (inactive) in [13]; 1.85 (inactive) in assay [14]; 0.301 (inactive) in [16].
`CN(C)CCCCCCNC(=O)[C@H]1C[C@H]2C(=O)N[C@@H](CCCCN)C(=O)N2[C@H]1c1cccc(OCCO)c1`: the composite z-score in assay [1] is 3.62; in assay [2], 2.48; in assay [3], 0.898; in assay [4] it was 1.15; in assay [5] it was 1.65; in assay [6], 2.67. For the same molecule, the composite z-score in [7] worked out at 1.55; in [9] it was 3.58; in assay [10], 3.28; in [11] it was 1.56; in [15], 4.65; in assay [17], 1.76. Moreover, the composite z-score came out at 2.06 in assay [18], 1.01 in [19] and 1.12 in [20]. The z-score was 3.88 (inactive) in assay [8]; -0.871 (inactive) in assay [12]; -9.2 (active) in [13]; -0.622 (inactive) in assay [14]; -0.15 (inactive) in assay [16].
